In the library only some 1.2% were active in any assay of this set; here they are far more common.
RGS4-Gao reg – human RGS4-Galphao interaction regulation | hit rate 0.33% among 220,000 | binding response (% of control), % at 10 µM | Multiplexed bead flow cytometry, RGS4-Galphao binding; actives lie on both sides | AID 1415; in the data active means binding response below about 49% or above about 150%; inactive means in between;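 further: fluorescent Galphao activated with aluminum fluoride binding bead-coupled RGS4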
Target sequence (P09471 whole entry, looked up): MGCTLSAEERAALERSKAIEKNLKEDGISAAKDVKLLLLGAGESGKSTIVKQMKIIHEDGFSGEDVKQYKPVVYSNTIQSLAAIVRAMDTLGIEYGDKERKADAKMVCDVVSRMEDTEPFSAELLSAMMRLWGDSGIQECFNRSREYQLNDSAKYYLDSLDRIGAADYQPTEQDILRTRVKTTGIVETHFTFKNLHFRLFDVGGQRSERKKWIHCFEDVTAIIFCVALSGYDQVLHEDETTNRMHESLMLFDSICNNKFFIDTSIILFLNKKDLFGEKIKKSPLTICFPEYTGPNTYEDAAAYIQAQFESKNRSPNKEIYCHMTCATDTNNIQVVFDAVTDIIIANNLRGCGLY
RGS7-Gao – human RGS7-Galphao interaction regulation | P09471 | Multiplexed bead flow cytometry, RGS7-Galphao binding; actives lie on both sides | binding response (% of control), % at 10 µM | hit rate 0.35% among 220,000; in the data active means binding response below about 49% or above about 150%; inconclusive means no clear call, values can overlap the other calls; inactive means in between;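 further: fluorescent Galphao held in activated GDP-AlF4 state binding bead-coupled RGS7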
RGS16-Gao HTS – regulators of human RGS16-Galphao interaction; bead-based flow cytometry RGS16-Galphao binding, fluorescence; actives lie on both sides; AID 1441; binding response (% of control), % at 10 µM; hit rate 0.38% among 220,000; O15492+P09471;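 further: Galphao activated by GDP with aluminum fluoride before binding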
Avidin fluor – compound fluoresces at 488/530 nm on avidin beads; compound fluorescence 488/530 nm, flow cytometry; stronger effect = higher value; fluorescence (KMESF) at 10 µM; hit rate 0.38% among 220,000; in the data active means fluorescence above about 47
RGS8-Gao reg – regulators of human RGS8-Galphao interaction. P09471. multiplexed bead flow cytometry, RGS8-Galphao binding; actives lie on both sides. response (percent of control binding), % at 10 µM. hit rate 0.34% among 220,000. AID 1423; in the data active means response below about 60% or above about 140%; inactive means in between;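 further: Galphao activated as the GDP aluminium fluoride complex binding bead-coupled RGS8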
GSH fluor – GSH bead compound fluorescence profile | fluorescence (KMESF) at 10 µM | GSH beads flow cytometry, compound fluorescence 488/530 nm; stronger effect = higher value | hit rate 0.25% among 190,000; in the data active means fluorescence above about 89;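 further: glutathione beads carrying GST-tagged Bcl family fusion proteins plus one bare bead set; values are compound well signal with DMSO vehicle wells as background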
RGS-Gao – RGS4-Galphao interaction regulator (human) | hit rate 99% among 1,600 | RGS4–Galpha-o binding response, % at 10 µM | shares compounds with RGS16-Gao HTS | multiplexed bead flow cytometry, RGS–Galpha-o binding;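 further: fluorescently labeled Galpha-o bound to GDP with aluminium fluoride binding biotinylated RGS beads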
Target sequence (P09471 whole entry, looked up): as above
Target sequence (P49798 whole entry, looked up): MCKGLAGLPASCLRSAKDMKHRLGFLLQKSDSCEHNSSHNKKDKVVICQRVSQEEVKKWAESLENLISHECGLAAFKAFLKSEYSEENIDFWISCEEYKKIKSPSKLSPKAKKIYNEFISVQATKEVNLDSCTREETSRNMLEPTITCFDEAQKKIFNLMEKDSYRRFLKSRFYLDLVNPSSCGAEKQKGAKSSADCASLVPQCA
Avidin counter – biotin-avidin bead binding disruption counter-screen; inhibition, % at 10 µM; shares compounds with RGS16-Gao HTS; 1,700 tested, under 10 active; AID 1783; streptavidin beads, fluorescein-biotin binding, flow cytometry;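 active means inhibition above 50%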;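 further: median green fluorescence of gated singlet beads compared with DMSO control wells; 0% = DMSO wells and 100% = complete loss of bead fluorescence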
RGS8-Gao confirm – confirmation of regulators of human RGS8-Galphao interaction. AID 1836. binding response (% of control), % at 10 µM. bead-based flow cytometry RGS8-Galphao binding, fluorescence; actives lie on both sides. shares compounds with RGS16-Gao HTS. hit rate 3% among 1,700; in the data active means binding response below about 72% or above about 130%; inactive means in between;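 further: Galphao activated as GDP AlF4 complex before binding bead RGS8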
RGS7-Gao confirm – confirmation of regulators of human RGS7-Galphao interaction; shares compounds with RGS16-Gao HTS; bead-based flow cytometry RGS7-Galphao binding; actives lie on both sides; response (percent of control binding), % at 10 µM; hit rate 7.8% among 1,700; in the data active means response below about 75% or above about 130%; inactive means in between;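 further: fluorescent Galphao activated with GDP and aluminum fluoride binding bead-coupled RGS7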
RGS16-Gao single – RGS16-Galphao interaction regulation, single point confirmation. hit rate 4% among 1,700. AID 1838. shares compounds with RGS16-Gao HTS. response (% of control binding), % at 10 µM. bead-based flow cytometry, RGS16-Galphao binding; actives lie on both sides; in the data active means response below about 74% or above about 130%; inactive means in between;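 further: Galphao activated as the GDP aluminium fluoride complex binding bead-coupled RGS16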
RGS4-Gao confirm – RGS4-Galphao interaction regulation, single point confirmation; RGS4-Galphao binding, multiplexed bead flow cytometry; actives lie on both sides; binding response (% of control), % at 10 µM; hit rate 4% among 1,700; AID 1840; shares compounds with RGS16-Gao HTS; in the data active means binding response below about 74% or above about 130%; inactive means in between
RGS19-Gao conf – confirmation of regulators of human RGS19-Galphao interaction; shares compounds with RGS16-Gao HTS; bead-based flow cytometry RGS19-Galphao binding; actives lie on both sides; response (percent of control binding), % at 10 µM; hit rate 5% among 1,700; in the data active means response below about 50% or above about 160%; inactive means in between;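 further: 100% = no compound control and 0% = blank background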
* = called active by the depositor; u = inconclusive; x = no result given; + = active, no number; [ ] = remark or other dose. Unless noted, how the calls were made is not given here.

SMILES	RGS4-Gao reg	RGS7-Gao	RGS16-Gao HTS	Avidin fluor	RGS8-Gao reg	GSH fluor	RGS-Gao	Avidin counter	RGS8-Gao confirm	RGS7-Gao confirm	RGS16-Gao single	RGS4-Gao confirm	RGS19-Gao conf
CN1C(=O)/C(=C/c2ccccc2OCc2cccc(F)c2)N(C)C1=S	x	x	x	x	x	36	x	1.7	100.0	99.3	101.0	99.2	96.8
Cn1nc(C(F)(F)F)c(-c2ccc(F)cc2)c1NC(=O)c1ccco1	187.9*[activator]	u	176.2*[activator]	61*	116.0	x	x	-0.2	97.0	74.0*	84.5	82.8	68.0
S=C(Nc1ccc2nsnc2c1)N1CCCCC1	85.7	85.9	2.5*	6	78.3	7	85.7*	x	x	x	x	x	x
CC(=O)OC(C)CS(=O)(=O)c1ccccc1 (stereo unspecified)	34.9*	30.3*	20.6*	5	28.7*	10	x	0.6	106.8	101.5	105.9	101.6	122.3
O=C(CCC(=O)Nc1ccc(Cl)cc1Cl)N/N=C/c1ccc([N+](=O)[O-])o1	101.0	u	104.8	9	103.3	15	x	x	x	x	x	x	x
CN(Cc1cn(C)nc1-c1ccccc1F)CC1CCN(Cc2ccccc2)CC1	96.8	u	100.2	4	100.4	x	x	x	x	x	x	x	x
O=C(COC(=O)c1ccco1)NCc1ccc2c(c1)OCO2	34.3*	u	30.3	2	41.3*	x	x	-0.2	112.1	114.9	109.6	112.0	98.2
COc1ccc(N(CC2CO2)S(=O)(=O)c2ccccc2)cc1 (stereo unspecified)	100.9	98.0	105.2	9	102.3	54	x	x	x	x	x	x	x
COc1ccc(-n2c(C)c([N+](=O)[O-])c3ccc(O)c(CN4CCCCC4)c32)cc1	25.0*	78.9	-307.0	8	91.5	10	x	-0.4	100.7	108.3	100.3	103.4	83.6
Cc1ccc(C)n1-c1cccc(C(=O)O)c1	84.0	22.0*	91.2	2	49.2*	7	84.0*	x	x	x	x	x	x
Cc1ccsc1C1C2=C(CCCC2=O)Nc2ncnn21 (stereo unspecified)	98.8	99.3	101.6	14	102.2	25	x	x	x	x	x	x	x
O=C1c2ccccc2NC(c2cccc(F)c2)N1Cc1ccco1 (stereo unspecified)	42.8*	31.3*	53.0	1	51.0*	19	x	-0.8	99.5	102.7	100.5	101.3	102.0
COc1ccc(C(=O)c2c[nH]c(C(=O)N=CN(C)C)c2)cc1	99.7	u	102.1	8	99.6	13	x	x	x	x	x	x	x
C(=N\Nc1ccccc1)/c1nc2ccccc2s1	103.2	u	105.6	6	103.2	x	x	x	x	x	x	x	x
Cc1ccc(S(=O)(=O)CC(=O)Nc2ccc(F)c(F)c2F)cc1	-12.1*	u	-6.7*	-2	9.2*	x	x	-1.0	100.7	101.5	99.5	101.4	97.4
COCCOC(=O)/C(C#N)=C/c1cn(Cc2ccccc2)nc1-c1cccnc1	101.4	u	100.5	8	100.6	18	x	x	x	x	x	x	x
Nc1ccc(N2CCN(C(=O)c3cccs3)CC2)cc1	83.4	85.1	84.6	3	91.7	46	x	x	x	x	x	x	x
CCC(C)[C@H](NC(=O)N1CCCCCC1)C(=O)OC (stereo partly specified)	91.5	u	89.1	2	97.1	x	x	x	x	x	x	x	x
COc1cc2c(cc1OC)C(C(=O)NCc1cccnc1)C(c1cccnc1)N(C)C2=O (stereo unspecified)	118.5	169.9*[activator]	110.3	174*	96.6	26	118.5*	x	x	x	x	x	x
Cc1ccc(S(=O)(=O)Nc2ccc(NC(=O)c3c(F)c(F)c(F)c(F)c3F)cc2)cc1	99.9	103.3	101.6	6	100.6	19	x	x	x	x	x	x	x
CC(C)n1c(-c2cccnc2)nc2cnccc21	122.4	121.5	214.1	32	140.2*[activator]	17	122.4*	x	x	x	x	x	x
Cc1ccccc1-c1ccc(=O)n(CC(=O)Nc2ccc(N3CCOCC3)cc2)n1	x	x	x	x	x	47	x	0.1	95.9	99.1	97.6	97.8	101.8
CCCc1nn(C)c2c(=O)[nH]c(-c3cc(S(=O)(=O)Nc4ccc(NC(C)=O)cc4)ccc3OCC)nc12	101.0	u	102.1	5	101.0	x	x	x	x	x	x	x	x
Cc1onc(-c2ccccc2Cl)c1C(=O)c1ccccc1	-27.7*	u	-15.7*	-2	7.7*	x	x	-0.2	100.9	103.8	102.8	101.9	100.5
O=C(Cc1noc2ccccc12)Nc1ccc2ccccc2c1	90.9	89.5	24.7*	4	70.4	22	90.9*	-0.1	94.0	87.9	88.7	91.0	99.4
Cc1n[nH]c(=S)n1/N=C/c1ccccc1OCc1ccc(Cl)cc1Cl	92.0	87.9	15.3*	5	68.7	5	92.0*	2.0	96.2	104.5	97.5	98.3	97.7
CC(=O)NN1C(=O)c2ccccc2NC1c1ccccn1 (stereo unspecified)	97.0	94.5	22.4*	7	85.3	14	97.0*	1.7	104.1	103.4	101.0	105.0	108.1
N#Cc1c(-c2ccccc2)nc(N2CCCCCC2)[nH]c1=O	86.0	88.5	14.7*	3	82.2	52	86.0*	-0.4	101.2	103.7	103.8	103.1	94.9
